Reference: PubChem BioAssay (EPA / NIEHS)
Several values for one entry are separate records, joined by “and”; a condition that tells them apart may be missing. Identical values can stand only once. Where a structure was tested more than once in an assay, its records may differ in their call. Activity calls are given as the source filed them. Rule for the calls: active = hit-call score of the fitted dose curve at least 0.9, where 1 is the maximum; inactive = score below 0.9.

Legend:
[1] = BSK_CASM3C_SRB: Viability Assessment in the BioMAP Diversity Plus: CASM3C Assay (AID 2283050); settings: primary human coronary artery smooth muscle cells
[2] = read-out: Thrombomodulin, THBD (gene 7056); assay: BSK_CASM3C_Thrombomodulin: BioMAP Diversity Plus: CASM3C Assay for Thrombomodulin Biomarker Activity (AID 2283051); settings: primary human coronary artery smooth muscle cells; actives raise or lower the signal;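 note: thrombomodulin protein level measured by ELISA 24 h after dosing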
[3] = read-out: Tissue Factor, F3 (gene 2152); assay: BSK_CASM3C_TissueFactor: BioMAP Diversity Plus: CASM3C Assay for Tissue Factor Biomarker Activity (AID 2283052); settings: primary human coronary artery smooth muscle cells; actives raise or lower the signal;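 note: cell surface tissue factor protein level read by ELISA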
[4] = read-out: Interferon-gamma inducible Protein 10 (IP10), CXCL10 (gene 3627); assay: BSK_hDFCGF_IP10: BioMAP Diversity Plus: hDFCGF Assay for Interferon-gamma inducible Protein 10 (IP10) Biomarker Activity (AID 2283053); settings: primary human foreskin fibroblasts; actives raise or lower the signal
Outline: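 IP-10 levels, quantified by ELISA, are taken from human foreskin fibroblast cultures 24 h after chemical treatment, with DMSO serving as negative control and baseline for bidirectional analysis.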

[5] = read-out: Urokinase-type plasminogen activator receptor (uPAR), PLAUR (gene 5329); assay: BSK_CASM3C_uPAR: BioMAP Diversity Plus: CASM3C Assay for Urokinase-type plasminogen activator receptor (uPAR) Biomarker Activity (AID 2283054); settings: primary human coronary artery smooth muscle cells; actives raise or lower the signal;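 note: cell-surface uPAR protein level quantified by ELISA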
[6] = read-out: Vascular cell adhesion molecule 1 (VCAM1), VCAM1 (gene 7412); assay: BSK_CASM3C_VCAM1: BioMAP Diversity Plus: CASM3C Assay for Vascular cell adhesion molecule 1 (VCAM1) Biomarker Activity (AID 2283055); settings: primary human coronary artery smooth muscle cells; actives raise or lower the signal;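 note: VCAM-1 protein level quantified by ELISA on the cells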
[7] = read-out: Epidermal growth factor receptor (EGFR), EGFR (gene 1956); assay: BSK_hDFCGF_EGFR: BioMAP Diversity Plus: hDFCGF Assay for Epidermal growth factor receptor (EGFR) Biomarker Activity (AID 2283057); settings: primary human foreskin fibroblasts; actives raise or lower the signal
Outline: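 Measured by ELISA: EGFR levels on primary human foreskin fibroblasts 24 h after chemical treatment, analysed relative to DMSO with bidirectional fitting.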

[8] = read-out: Interleukin-8 (IL8), CXCL8 (gene 3576); assay: BSK_hDFCGF_IL8: BioMAP Diversity Plus: hDFCGF Assay for Interleukin-8 (IL8) Biomarker Activity (AID 2283058); settings: primary human foreskin fibroblasts; actives raise or lower the signal
Outline: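 IL-8 levels from compound-treated primary human fibroblasts were read by ELISA at 24 h, with DMSO serving as baseline for bidirectional fitting.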

[9] = BSK_hDFCGF_Proliferation: Cell Proliferation Assessment in the BioMAP Diversity Plus: hDFCGF Assay (AID 2283059); settings: primary human foreskin fibroblasts;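 note: curves fitted for both rise and fall of signal versus DMSO baseline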
Outline: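 This proliferation readout used SRB total-protein staining of human foreskin fibroblasts […], normalized to DMSO with bidirectional curve fitting.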

[10] = read-out: Macrophage colony-stimulating factor (MCSF), CSF1 (gene 1435); assay: BSK_hDFCGF_MCSF: BioMAP Diversity Plus: hDFCGF Assay for Macrophage colony-stimulating factor (MCSF) Biomarker Activity (AID 2283060); settings: primary human foreskin fibroblasts; actives raise or lower the signal
Outline: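 M-CSF levels, determined by ELISA, are taken at 24 h after dosing human skin fibroblasts. Responses in either direction are fitted with DMSO serving as the baseline.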

[11] = BSK_hDFCGF_SRB: Viability Assessment in the BioMAP Diversity Plus: hDFCGF Assay (AID 2283061); settings: primary human foreskin fibroblasts;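 note: cells exposed to compound for 24 h before the read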
Outline: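 Cells were dosed with test chemical, cultured 24 h, fixed with 10% TCA, then stained with 0.1% SRB and read at 560 nm. The fibroblasts were human foreskin primary cells, and DMSO served as baseline.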

[12] = read-out: TIMP metallopeptidase inhibitor 1 (TIMP1), TIMP1 (gene 7076); assay: BSK_hDFCGF_TIMP1: BioMAP Diversity Plus: hDFCGF Assay for TIMP metallopeptidase inhibitor 1 (TIMP1) Biomarker Activity (AID 2283062); settings: primary human foreskin fibroblasts; actives raise or lower the signal
Outline: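 Fibroblasts from human foreskin are treated with test chemical and harvested at 24 h. TIMP-1 is quantified by ELISA, and gain or loss of signal is scored against DMSO.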

[13] = read-out: Monokine induced gamma interferon (MIG), CXCL9 (gene 4283); assay: BSK_hDFCGF_MIG: BioMAP Diversity Plus: hDFCGF Assay for Monokine induced gamma interferon (MIG) Biomarker Activity (AID 2283063); settings: primary human foreskin fibroblasts; actives raise or lower the signal
Outline: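 MIG signal, determined by ELISA, reflects 24 h chemical exposure of human skin primary fibroblasts. DMSO serves as negative control and baseline.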

[14] = read-out: Matrix Metallopeptidase 1 (MMP1), MMP1 (gene 4312); assay: BSK_hDFCGF_MMP1: BioMAP Diversity Plus: hDFCGF Assay for Matrix Metallopeptidase 1 (MMP1) Biomarker Activity (AID 2283064); settings: primary human foreskin fibroblasts; actives raise or lower the signal
Outline: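 Primary human foreskin fibroblasts in the hDFCGF system were dosed with test chemical, and MMP1 was measured by ELISA 24 h later. Values come from bidirectional curve fitting against the DMSO baseline.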

[15] = read-out: Vascular cell adhesion molecule 1 (VCAM1), VCAM1 (gene 7412); assay: BSK_hDFCGF_VCAM1: BioMAP Diversity Plus: hDFCGF Assay for Vascular cell adhesion molecule 1 (VCAM1) Biomarker Activity (AID 2283065); settings: primary human foreskin fibroblasts; actives raise or lower the signal;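 for AC50: VCAM-1 protein level quantified by ELISA after 24 h chemical exposure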
Outline: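 Cells are dosed, cultured for 24 h, then VCAM-1 is quantified by ELISA; signal increases and decreases are both fitted relative to DMSO.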

[16] = read-out: Plasminogen activator inhibitor-1 (PAI1), SERPINE1 (gene 5054); assay: BSK_hDFCGF_PAI1: BioMAP Diversity Plus: hDFCGF Assay for Plasminogen activator inhibitor-1 (PAI1) Biomarker Activity (AID 2283066); settings: primary human foreskin fibroblasts; actives raise or lower the signal
Outline: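 PAI-1 levels, determined by ELISA, served as the endpoint in human foreskin fibroblast cultures exposed to compound for 24 h, with DMSO as baseline.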

[17] = read-out: Intercellular Adhesion Molecule 1 (ICAM1), ICAM1 (gene 3383); assay: BSK_KF3CT_ICAM1: BioMAP Diversity Plus: KF3CT Assay for Intercellular Adhesion Molecule 1 (ICAM1) Biomarker Activity (AID 2283067); settings: primary human keratinocytes with fibroblasts; actives raise or lower the signal
Outline: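 Dose the keratinocyte/fibroblast co-culture, wait 24 h, measure ICAM-1 by ELISA, then fit increases or decreases against DMSO. Cytotoxicity is checked in parallel cultures by SRB total-protein staining.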

[18] = read-out: Interferon-gamma inducible Protein 10 (IP10), CXCL10 (gene 3627); assay: BSK_KF3CT_IP10: BioMAP Diversity Plus: KF3CT Assay for Interferon-gamma inducible Protein 10 (IP10) Biomarker Activity (AID 2283068); settings: primary human keratinocytes with fibroblasts; actives raise or lower the signal
Outline: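 Signal is secreted/surface IP-10 by ELISA in a human primary skin co-culture of keratinocytes and foreskin fibroblasts, taken 24 h post-dosing; DMSO served as negative control.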

[19] = BSK_KF3CT_SRB: Viability Assessment in the BioMAP Diversity Plus: KF3CT Assay (AID 2283069); settings: primary human keratinocytes with fibroblasts;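 note: total protein by sulforhodamine B staining as a cytotoxicity measure; fitted for both signal gain and loss against DMSO baseline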
Outline: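 Human primary keratinocyte plus foreskin fibroblast co-culture exposed to chemicals for 24 h. Total protein measured by 0.1% sulforhodamine B staining after 10% TCA fixation, read at 560 nm; bidirectional fitting versus DMSO baseline.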

[20] = read-out: Collagen III, COL3A1 (gene 1281); assay: BSK_hDFCGF_CollagenIII: BioMAP Diversity Plus: hDFCGF Assay for Collagen III Biomarker Activity (AID 2283056); settings: primary human foreskin fibroblasts; actives raise or lower the signal
Outline: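 Cells: human foreskin fibroblasts, primary. Dosing followed by 24 h incubation, then ELISA for collagen III. Both increases and decreases scored relative to DMSO.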

Measured: AC50

C=CC(=O)OCC(F)(F)C(F)(F)C(F)(F)C(F)(F)C(F)(F)C(F)(F)C(F)(F)F
active: [9] 17.5 µM and 46.3 µM
not listed: [20]
inactive: all other assays above

O=S(=O)(OCC(F)F)C(F)(F)F
active: [16] 1.42 µM
inactive: [1] | [2] | [3] | [4] | [5] | [6] | [7] | [8] | [9] | [10] | [11] | [12] | [13] | [14] | [15] | [16] | [18] | [19]

CCCCCCCOC(=O)c1ccccc1C(=O)OCCCCCCC
not listed: [20]
inactive: all other assays above

FC(F)(F)C(F)(F)C(F)(F)C(F)(F)C(F)(F)C(F)(F)CCS
not listed: [17] | [20]
inactive: all other assays above

FC(F)(F)C(F)(F)C(F)(F)N(C(F)(F)C(F)(F)C(F)(F)F)C(F)(F)C(F)(F)C(F)(F)F
not listed: [20]
inactive: all other assays above

C=CC(F)(F)C(F)(F)C(F)(F)C(F)(F)C(F)(F)C(F)(F)C(F)(F)C(F)(F)F
active: [7] 0.27 µM
inactive: [1] | [2] | [3] | [4] | [5] | [6] | [7] | [8] | [9] | [10] | [11] | [12] | [13] | [14] | [15] | [16] | [18] | [19]

O=S(=O)(OCCOC(F)(F)F)C(F)(F)F
not listed: [20]
inactive: all other assays above

OCCCC(F)(F)C(F)(F)C(F)(F)F
not listed: [17] | [20]
inactive: all other assays above

O=C(O)C(F)(F)C(F)(F)OC(F)(F)F
not listed: [17] | [20]
inactive: all other assays above

OCC(F)(F)C(F)(F)C(F)(F)C(F)(F)C(F)(F)C(F)(F)F
inactive: [1] | [2] | [3] | [5] | [6] | [7] | [8] | [11] | [12] | [13] | [14] | [16] | [18] | [19]
active: [4] 55.1 µM and 41.2 µM | [9] 56.1 µM and 54.4 µM | [10] 48.6 µM and 49.4 µM | [11] 45.4 µM | [14] 49.3 µM | [15] 54.6 µM and 46 µM | [16] 47.6 µM

FC(F)(F)C(F)(F)C(F)(F)C(F)(F)CCI
inactive: [1] | [2] | [3] | [4] | [5] | [6] | [7] | [8] | [9] | [10] | [11] | [12] | [13] | [14] | [15] | [16] | [17] | [18] | [19]
active: [13] 49.3 µM

CCCCCCCCC(F)(F)C(F)(F)C(F)(F)C(F)(F)C(F)(F)C(F)(F)F
not listed: [20]
inactive: all other assays above

O=S(=O)(O)C(F)(F)C(F)(F)C(F)(F)C(F)(F)C(F)(F)C(F)(F)C(F)(F)F
not listed: [17] | [20]
inactive: all other assays above

O=C(O)C(F)(OC(F)(F)C(F)(OC(F)(F)C(F)(OC(F)(F)C(F)(F)C(F)(F)F)C(F)(F)F)C(F)(F)F)C(F)(F)F (stereo unspecified)
not listed: [17] | [20]
inactive: all other assays above

Cc1ccc(S(=O)(=O)OCC(F)(F)C(F)(F)C(F)(F)C(F)(F)C(F)(F)C(F)F)cc1
not listed: [17] | [20]
inactive: all other assays above

CC(C)(C)C(=O)CC(=O)C(F)(F)C(F)(F)C(F)(F)F
not listed: [17]
inactive: all other assays above

C=CC(F)(F)C(F)(F)C(F)(F)C(F)(F)C(F)(F)C(F)(F)C(F)(F)C(F)(F)C=C
active: [11] 3.33 µM
inactive: [1] | [2] | [3] | [4] | [5] | [6] | [7] | [8] | [9] | [10] | [11] | [12] | [13] | [14] | [15] | [16] | [17] | [18] | [19]
